Results reported in PubChem BioAssay AID1159580 (chemical genetic matrix, 2015).
Where “and” joins values, the source holds several entries; their conditions need not be identical. Equal values may be shown once. The whole screen tested about 5,500 compounds, of which about 2,000 (36%) were called active. Roughly 18% stayed inconclusive and do not appear here. Rule as the data show it: active = normalized growth mostly below about 0.91 (no sharp cut-off); inconclusive = no clear call, values can overlap the other calls; inactive = mostly above about 0.92. Some of the results follow.

Test: chemical genetic growth profiling, strain panel (AID 1159580);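 also: tested at 20 µM; growth read once vehicle control cultures reached saturation at 30 °C; 1 = growth at the plate median or of vehicle wells; lower values mean less growth of the strain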
Conditions: S. cerevisiae deletion strains, growth OD

Measured: normalized growth

CC(C)(C)CC(C)(C)c1ccc(O)c(Cc2ccc(Cl)cc2Cl)c1
inactive: locus YAL021C, strain ccr4, hits give low values 1 | locus YAL026C, strain drs2, hits give low values 1.03 | locus YAL030W, strain snc1, hits give low values 1.01 | locus YBL061C, strain skt5, hits give low values 1.01 | locus YBR009C, strain hhf1, hits give low values 0.995 | locus YBR021W, strain FUR4, hits give low values 0.993 | locus YBR023C, strain chs3, hits give low values 1.02 | locus YBR171W, strain sec66, hits give low values 1.02 | locus YBR229C, strain ROT2, hits give low values 1.01 | locus YBR231C, strain swc5, hits give low values 1.01 | locus YBR279W, strain paf1, hits give low values 1.02 | locus YCL011C, strain gbp2, hits give low values 1.01 | locus YCL016C, strain dcc1, hits give low values 1.01 | locus YCL029C, strain bik1, hits give low values 1.02 | locus YCL061C, strain MRC1, hits give low values 1.02 | locus YCL069W, strain vba3, hits give low values 1.03 | locus YCR088W, strain abp1, hits give low values 1.02 | locus YDL005C, strain med2, hits give low values 1.03 | locus YDL035C, strain GPR1, hits give low values 1.01 | locus YDL040C, strain nat1, hits give low values 1 | locus YDL074C, strain BRE1, hits give low values 1.01 | locus YDL101C, strain DUN1, hits give low values 1 | locus YDL134C, strain PPH21, hits give low values 1 | locus YDL185W, strain tfp1, hits give low values 1.01 | locus YDL192W, strain arf1, hits give low values 1.01 | locus YDR001C, strain nth1, hits give low values 1.02 | locus YDR069C, strain doa4, hits give low values 1.02 | locus YDR101C, strain arx1, hits give low values 0.997 | locus YDR137W, strain rgp1, hits give low values 1.03 | locus YDR159W, strain sac3, hits give low values 1.02 | locus YDR162C, strain NBP2, hits give low values 1 | locus YDR195W, strain ref2 1.08 | locus YDR297W, strain sur2, hits give low values 1.01 | locus YDR318W, strain mcm21, hits give low values 1.01 | locus YDR334W, strain swr1, hits give low values 1.04 | locus YDR335W, strain msn5, hits give low values 1.04 | locus YDR388W, hits give low values 1.01 | locus YDR392W, strain spt3, hits give low values 0.894 | locus YDR502C, strain sam2, hits give low values 1.02 | locus YEL003W, strain gim4, hits give low values 1.02 | locus YEL037C, strain rad23, hits give low values 1.02 | locus YEL061C, strain CIN8 (second series), hits give low values 1.03 | locus YEL061C, strain CIN8, hits give low values 1 | locus YER015W, strain faa2, hits give low values 1.01 | locus YER016W, strain bim1, hits give low values 1.03 | locus YER110C, hits give low values 1.02 | locus YER111C, strain swi4, hits give low values 1.05 | locus YER155C, strain BEM2 (second series), hits give low values 1.08 | locus YER155C, strain BEM2, hits give low values 0.998 | locus YER167W, strain BCK2, hits give low values 1 | locus YFR010W, strain ubp6, hits give low values 1.02 | locus YGL078C, strain dbp3, hits give low values 1.02 | locus YGL086W, strain mad1, hits give low values 1.01 | locus YGL167C, strain pmr1, hits give low values 1.02 | locus YGL173C, strain kem1, hits give low values 1.02 | locus YGL227W, strain vid30, hits give low values 1.02 | locus YGL240W, strain doc1, hits give low values 1.03 | locus YGL248W, strain PDE1, hits give low values 1 | locus YGL253W, strain hxk2, hits give low values 1.03 | locus YGR078C, strain PAC10, hits give low values 0.997 | locus YGR135W, strain pre9, hits give low values 1.01 | locus YGR229C, strain SMI1, hits give low values 0.992 | locus YGR252W, strain gcn5, hits give low values 1.04 | locus YHR013C, strain ard1, hits give low values 1.02 | locus YHR027C, strain rpn1, hits give low values 1.02 | locus YHR030C, strain SLT2, hits give low values 1 and 1.03 | locus YHR079C, strain IRE1 (second series), hits give low values 1.01 | locus YHR079C, strain IRE1, hits give low values 1.05 | locus YHR094C, strain hxt1, hits give low values 1.01 | locus YHR129C, strain ARP1, hits give low values 1.01 | locus YHR142W, strain chs7, hits give low values 1.02 | locus YHR200W, strain rpn10, hits give low values 1.01 | locus YIL066C, strain RNR3, hits give low values 1.01 | locus YIL073C, strain SPO22, hits give low values 1.04 | locus YIL125W, strain kgd1, hits give low values 1.02 | locus YIR030C, strain dcg1, hits give low values 1.02 | locus YJL092W, strain hpr5, hits give low values 1.02 | locus YJL095W, strain BCK1 (second series), hits give low values 1.01 | locus YJL095W, strain BCK1, hits give low values 1.01 and 1.04 | locus YJL115W, strain asf1, hits give low values 1.04 | locus YJL129C, strain trk1, hits give low values 0.981 | locus YJL134W, strain LCB3, hits give low values 1.01 | locus YJL154C, strain vps35, hits give low values 1.02 | locus YJL164C, strain tpk1, hits give low values 0.994 | locus YJL166W, strain qcr8, hits give low values 1.02 | locus YJL168C, strain set2, hits give low values 1.01 | locus YJL187C, strain SWE1 (second series), hits give low values 1.01 | locus YJL187C, strain SWE1, hits give low values 1.01 | locus YJR043C, strain POL32, hits give low values 1.01 | locus YJR066W, strain TOR1, hits give low values 0.925
